Laboratory results reported in PubChem BioAssay (NCI).
This is part of a sample that, as a whole, favours compounds with a hit. Of some 79,000 tested, about 15% had one in any assay. Unmarked numbers belong to inactive results. The source made the active and inactive calls. No stated cut-off is given here; in the data, active means growth inhibition above about 70%; inactive means the rest.

Assays:
[1] = NCI Yeast Anticancer Drug Screen. Data for the rad50 strain (AID 155);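 further: 0% = growth of vehicle-only cultures of the same strain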; conditions: S. cerevisiae rad50 strain growth inhibition; at 50.0 µM; hits give high values
Outline: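 Relative growth inhibition (compound vs vehicle) was measured in yeast with a defined repair-gene alteration.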

[2] = NCI Yeast Anticancer Drug Screen. Data for the mec2-1 strain (AID 157); conditions: S. cerevisiae mec2-1 strain, at 50.0 µM, hits give high values
Outline: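 Mutant yeast (mec2-1) grown with compound; growth inhibition relative to vehicle control reported.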

[3] = NCI Yeast Anticancer Drug Screen. Data for the sgs1 mgt1 strain (AID 161);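 further: 0% = growth of cultures given vehicle only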; conditions: S. cerevisiae sgs1 mgt1 strain, at 50.0 µM, hits give high values
Outline: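 Compounds are added to genetically altered yeast, and growth is compared with cultures given vehicle alone to give percent inhibition.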

[4] = NCI Yeast Anticancer Drug Screen. Data for the cln2 rad14 strain (AID 165);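 further: 0% = growth equal to vehicle treated cultures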; conditions: S. cerevisiae cln2 rad14 strain, at 50.0 µM, hits give high values
Outline: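 Readout is yeast growth inhibition versus vehicle-treated controls, using a strain with cln2 and rad14 alterations exposed to compound.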

[5] = NCI Yeast Anticancer Drug Screen. Data for the bub3 strain (AID 167); conditions: S. cerevisiae bub3 mutant strain, at 50.0 µM, hits give high values
Outline: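 Screening used yeast with an engineered genetic alteration affecting cell cycle control. Compound-exposed cultures were compared with vehicle cultures, and reduced growth was taken as inhibition.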

[6] = NCI Yeast Anticancer Drug Screen. Data for the mlh1 rad18 strain (AID 175); conditions: S. cerevisiae mlh1 rad18 strain growth inhibition; at 50.0 µM; hits give high values
Outline: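 Genetically defined yeast (DNA repair-deficient) exposed to compounds; growth inhibition determined relative to vehicle.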

Row | SMILES | growth inhibition [1] | growth inhibition [2] | growth inhibition [3] | growth inhibition [4] | growth inhibition [5] | growth inhibition [6]
1 | O=C(C[N+]1(c2ccccc2)CCOCC1)c1ccccc1 | 28.4% | 5.6% | -13.8% | 4.7% | -4.25% | 21.1%
2 | CC(=O)NC(Cc1ccccc1)/C(C)=N\O (stereo unspecified) | -3.15% | -2.05% | -2.65% | -15.2% | 5.25% | 4.8%
3 | COC(=O)C1=CCOc2c1c(C(=O)OC)nn2C | -4.8% | -8.15% | -2.4% | 6.1% | -11.2% | 24.9%
4 | COCCCC(NC(=O)C(CC(C)C)NC(=O)OCc1ccc(OC)cc1)C(=O)OC (stereo unspecified) | -9.6% | -12.9% | -2.25% | 6.6% | -9.1% | 7.8%
5 | COC(=O)c1ccccc1-c1ccccc1C(=O)OC | 7.75% | 18.1% | 10.8% | 25.8% | 15.4% | 13.7%
6 | COC(=O)c1cc(C(=O)OC)c(C(=O)OC)cc1C(=O)OC | -1.35% | -1.25% | 15.8% | -37.8% | 4.2% | 22.1%
7 | OC1(C(O)(c2ccc(-c3ccccc3)cc2)c2ccc(-c3ccccc3)cc2)CCCCC1 | -11% | -7.85% | -34% | -14.6% | -26.4% | -0.5%
8 | O=C(Cc1ccccc1)Nc1ccccc1 | 17.9% | -21.1% | 2.45% | -0.3% | -7.55% | 17.9%
9 | ClC(Cl)=C(Cl)C(Cl)(Cl)Cl | -23.8% | 20.9% | 0.95% | -16.5% | -5.65% | 5.4%
10 | c1ccc(-c2cc3c4ccccc4ccn3c2)cc1 | 15.2% | 10.2% | 20.2% | 3.65% | -2.95% | -5.95%
11 | CC(=O)ON=C(C1CC1)C1CC1 | -6% | 3.5% | -6.4% | 4.3% | -13% | -3.3%
12 | Cc1oc2nc(N(C)C)n3nnnc3c2c1C | -0.35% | -8.5% | -6.15% | -4.1% | 25.3% | -14.4%
13 | COC1OC(COS(=O)(=O)c2ccc(C)cc2)C2OC(C)(C)OC2C1OS(=O)(=O)c1ccc(C)cc1 (stereo unspecified) | 54.9% | 16.8% | -4.4% | 84.2% (active) | 3.85% | 7.1%
14 | C=CCN1C(=O)CC2[C@@H]3CCc4cc(O)ccc4C3CC[C@]2(C)C1=O (stereo partly specified) | -0.65% | -12.7% | -7.6% | 22.8% | 8% | 1.25%
15 | O=C(CCCl)Nc1cccc(CCC(=O)c2ccccc2NC(=O)CCCl)c1 | -8.1% | -18.1% | -4.2% | -15.9% | -7.1% | -10.4%
16 | CC(=O)N=Cc1c(O)[nH]c2ccccc12 | 36.9% | 11.7% | 0.5% | 6.85% | 8.3% | 0.45%
17 | CN1N=C2c3ccccc3OC(c3ccccc3)[C@H]2C1c1ccccc1 (stereo partly specified) | -46.8% | -47.2% | -40.2% | -3.8% | -61.4% | -41.7%
18 | O=C(CCN1CCC2CCC(C2)C1)c1ccc(Cl)cc1 (stereo unspecified) | 17.3% | 3.35% | 46.5% | -4% | 21.3% | -7.3%
19 | CCCNC(=O)c1ccc(Cl)cc1Cl | 29.8% | 7.85% | 18.4% | -12.2% | -12.5% | 27.1%
20 | C=CC1C(OC2OC(CO)C(O)C(O)C2O)OC=C(C(=O)OC)C1CC1CC(=O)CC(CCc2ccc(O)cc2)O1 (stereo unspecified) | 1.8% | -10.1% | -4.9% | 1.45% | -13.9% | -76.2%
21 | COc1cc(/C=C/C(=O)N[C@@H]2C(=O)N3[C@@H]2SC(C)(C)[C@@H]3C(=O)O)cc(OC)c1OC | -5.6% | -18.4% | -34.8% | 10.1% | -7% | -43.9%

Row | SMILES | growth inhibition [1] | growth inhibition [2] | growth inhibition [3] | growth inhibition [4] | growth inhibition [5] | growth inhibition [6]
22 | CC12CCC(C/C1=N\O)C2(C)CBr (stereo unspecified) | 13.4% | -2.15% | -4.35% | -1.1% | -2.3% | 5.1%
23 | N=c1c2ccccc2nc2oc3ccccc3n12 | 48.8% | 12% | 7.7% | 13.2% | 24.9% | 6.5%
24 | CC1=C(N2CCCCC2)S(=O)(=O)c2ccccc2C1 | 42.6% | 3.6% | 26.5% | -19.6% | 8.15% | 44%
25 | COC(=O)c1c([N+](=O)[O-])ncn1[C@H]1OC[C@@H](OC(C)=O)[C@@H](OC(C)=O)[C@@H]1OC(C)=O | -24.8% | -8.6% | -20.9% | -0.8% | -5.5% | 1.55%
26 | CC(=O)OCC1OC(n2c(N)c(C#N)c(-c3ccccc3)c(C#N)c2=S)C(OC(C)=O)C(OC(C)=O)C1OC(C)=O (stereo unspecified) | 13.4% | 11.2% | -21.9% | -8.8% | -14.7% | -60.2%
27 | CCOC(=O)O/C(C)=C\c1ccccc1Cl | 0.4% | -1.15% | -7.75% | 7.75% | -5.85% | 5.7%
28 | Cc1cn(C2CC(O)C(CO)O2)c(=O)nc1NC1CCCCCCCCCCC1 (stereo unspecified) | 1.25% | 5.7% | 10.1% | 12.9% | -5.5% | -6.4%
29 | O=C1c2ccccc2C(=O)N1/N=N/N1C(=O)c2ccccc2C1=O | 97.5% (active) | 97.7% (active) | 98.1% (active) | 96.1% (active) | 98.6% (active) | 97% (active)
30 | CC(C)C(=O)Nc1nc(OCCc2ccc([N+](=O)[O-])cc2)c2ncn(C3CC(O)C(CO)O3)c2n1 (stereo unspecified) | 3.5% | -0.2% | 5.8% | 8.5% | -0.75% | -11.8%
31 | CC1=C(\C=C/C(C)=C/C=C/C(C)=C/C=N/NC(=O)c2cccnc2)C(C)(C)CCC1 | 2.4% | -7.4% | 33.5% | 41.6% | 30% | 27.6%
32 | c1ccc(C2OCCO2)cc1 | 4.05% | -15.2% | -6.7% | 6.6% | -0.2% | 10.4%
33 | c1ccc(Oc2nnc3c4ccccc4ccn23)cc1 | 11.4% | -9.55% | 0.1% | -4.4% | 3.9% | -0.35%
34 | CC1(C)N=C(C(N)=O)c2[nH]cnc2N1 | -2.55% | 4.35% | 12.8% | 13.3% | 11.3% | -51.2%
35 | CC1(C)OP2(O)(OC(C)(C)c3ccccc32)c2ccccc21 | 31.1% | 5.6% | 12.3% | 1.8% | 6.85% | 24.1%
36 | C/C=C(\C)C(=O)OC1C2C(C)C(=O)OC2C(O)C(C)C2C=CC(=O)C21C (stereo unspecified) | -21.1% | -23.5% | -7.9% | 9.4% | -21.4% | 6.5%
37 | CCCC(CCC(C)=O)[N+](=O)[O-] (stereo unspecified) | -9.05% | -3.15% | -8.85% | -14.2% | 1% | 12%
38 | CCOC(OCC)C(C)(C)OC=O | -9.2% | -20.8% | -7.7% | 24.2% | 10.6% | 6.6%
39 | NC(=O)N/N=C/c1ccc([N+](=O)[O-])s1 | -29.6% | -0.8% | 1.8% | -39% | -6.9% | -8.5%
40 | COc1ccc(OC)c(CCCC(=O)O)c1 | 9.6% | 7.65% | 2.7% | 4.35% | 2.05% | -8.7%
41 | CCC1(C)OCC(C)(C)C(C(C)C)O1 (stereo unspecified) | -13.7% | 3% | -17.4% | -62.5% | -39.6% | -14.6%
